In one assay the target is Albumin (Bos taurus) (UniProt P02769). As to the kind of experiment: bovine serum albumin binders on microarray, profiling panel, artefact control for SMM control protein annotation, biochemical, small-molecule microarray, Alexa647 label, 635/667 nm fluorescence (AID 1118).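 Further: score merges 667 nm emission intensity and signal-to-noise per printed compound spot.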 The note with it: BSA-A647 binding, fluorescence 635 nm, higher = more signal.
Assay [1] is described as follows: small-molecule microarray binders of probe aXIP, primary screen, biochemical, NeuroSMM set, 635/667 nm fluorescence (AID 1119).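 Further: probe is the protein aXip251-270 applied at 1 µg/mL to compound-printed slides; binding of probe to printed compounds measured as 667 nm fluorescence plus signal to noise.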 The settings on record: higher = more signal, called active from +8 up or from −8 down.
Assay [2] can be described thus: small-molecule binders of probe aNOTCH3, primary screen, biochemical, small-molecule microarray, 635/667 nm fluorescence (AID 1120).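 Further: probe is a biotin-tagged antibody raised against NOTCH3 rather than NOTCH3 protein; score merges spot fluorescence near 667 nm with spot signal to noise.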 The note with it: higher = more signal.
Assay [3] can be described thus: small-molecule binders of probe aNOTCH2, primary screen, biochemical, small-molecule microarray, 635/667 nm fluorescence (AID 1121).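 Further: score merges feature fluorescence read at 667 nm with its signal to noise.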 The settings on record: higher = more signal.
Assay [4] concerns the target Carbonic anhydrase 2 (Homo sapiens) (UniProt P00918). As to the kind of experiment: CAII small-molecule binders, profiling panel, biochemical, small-molecule microarray, Alexa647-labelled CAII (AID 1122). The note with it: CAII-A647 binding fluorescence, higher = more signal.
Assay [5] can be described thus: COS7 lysate on small-molecule microarray, probe aHis, 635 nm (AID 1123).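 Further: z-score combines 667nm fluorescence intensity with signal-to-noise per printed compound spot.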 The settings on record: COS7 cell lysate, fluorescence, higher = more signal.
Assay [6] is described as follows: compound binding in COS7 lysate, probe aLAP1, primary screen, cell lysate, small-molecule microarray (AID 1124).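 Further: lysate comes from COS7 cells expressing LAP1 and is applied at 0.3 µg/mL; score merges spot fluorescence near 667 nm with signal-to-noise over triplicate slides.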 The note with it: probe aLAP1, fluorescence, higher = more signal.
Another assay has as its system Sam68 (KHDRBS1). The experiment in a line: Sam68 small-molecule binders, primary screen, biochemical, small-molecule microarray, 635 nm fluorescence (AID 1125).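 Further: score merges 667 nm channel intensity with signal to noise over triplicate slides.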 The settings on record: small-molecule microarray binding, higher = more signal.
Assay [7] has as its system Chordin-like protein 2 (CHRDL2). The experiment in a line: CHRDL2 small-molecule binders, primary screen, biochemical, small-molecule microarray, 635 nm fluorescence (AID 1126).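 Further: printed compound slides probed with Chrdl2 protein at 4 µg/mL for 1 h at 4 C; score merges 667 nm emission intensity with signal to noise over three replicate slides.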 The note with it: small-molecule microarray binding, fluorescence 635 nm; higher = more signal.
The target in assay [8] is Concanavalin-A (Canavalia ensiformis) (UniProt P02866). The experiment in a line: ConA small-molecule binders, primary screen, artefact control for SMM control protein annotation, biochemical, small-molecule microarray, Alexa647 label, 635 nm (AID 1127).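 Further: z combines 667 nm emission intensity with signal-to-noise across three replicate slides.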 The settings on record: ConA-A647 binding fluorescence, higher = more signal.
The nature of assay [9]: anti-His antibody binders, primary screen, artefact control for SMM control protein annotation, biochemical, small-molecule microarray, 635 nm fluorescence (AID 1128).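 Further: score merges feature fluorescence with signal-to-noise for each printed compound spot.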 The settings on record: anti-His Alexa647 antibody binding, higher = more signal.
Assay [10] deals with Human papillomavirus type 1a E7 protein (residues 1-88). The experiment in a line: HPV1a E7 small-molecule binders, primary screen, biochemical, small-molecule microarray, residues 1-88, 635 nm (AID 1129). The settings on record: small-molecule microarray binding, fluorescence 635 nm; higher = more signal.
For assay [11], the target named is Focal adhesion kinase 1 (Homo sapiens) (UniProt Q05397). As to the kind of experiment: small-molecule microarray binders of FAK, primary screen, biochemical, 635/667 nm fluorescence, BSA, DTT (AID 1130).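 Further: composite of spot emission at 667 nm and signal to noise over triplicate slides.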 The note with it: PTK2 binding, 635 nm fluorescence, higher = more signal.
In assay [12] the test system is Fibrinogen (Alexa647-labelled). The experiment in a line: fibrinogen binders on compound microarrays, profiling panel, artefact control for SMM control-protein annotation, biochemical, small-molecule microarray, 635/667 nm fluorescence (AID 1131).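 Further: z-score merges 667 nm fluorescence with per-spot signal-to-noise over triplicate slides.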 The note with it: fibrinogen-A647 binding fluorescence, higher = more signal.
In assay [13] the target is Follistatin (Homo sapiens) (UniProt P19883). The experiment in a line: follistatin binders on small-molecule microarrays, primary screen, biochemical, small-molecule microarray, 635/667 nm fluorescence (AID 1132). The note with it: FST binding, 635 nm fluorescence, higher = more signal.
For assay [14], the target named is Fibroblast growth factor 2 (Homo sapiens) (UniProt P09038). As to the kind of experiment: FGF2 binders on small-molecule microarrays, primary screen, biochemical, small-molecule microarray, 635/667 nm fluorescence (AID 1133). The settings on record: small-molecule microarray binding, FGF2, fluorescence 635/667; higher = more signal.
The nature of assay [15]: mitochondrial membrane potential change in A549 cells, profiling panel, cell-based, JC-1 fluorescence, basal, 24 h, 100 nL (AID 1138).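 Further: A549 lung adenocarcinoma cells under basal conditions with no added stimulus; test concentration not given here.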 The note with it: higher = more signal.
Another assay deals with Lefty1. As to the kind of experiment: Lefty1 binders on small-molecule microarrays, primary screen, biochemical, small-molecule microarray, 635/667 nm fluorescence (AID 1139). The settings on record: small-molecule microarray binding, fluorescence 635/667; higher = more signal.
The subject of assay [16] is wheat germ agglutinin (Triticum aestivum), Alexa647-labelled. The experiment in a line: wheat germ agglutinin binders on compound microarrays, profiling panel, artefact control for SMM control-protein annotation, biochemical, small-molecule microarray, 635/667 nm fluorescence (AID 1140).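 Further: score merges 667 nm feature emission with signal to noise over triplicate slides.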 The note with it: WGA-A647 binding, 635 nm fluorescence, higher = more signal.
Assay [17] has as its target Luciferin 4-monooxygenase (Photinus pyralis) (UniProt P08659). As to the kind of experiment: firefly luciferase enzyme inhibitors, primary screen, biochemical, luminescence, purified enzyme, 2006 set (AID 1141).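 Further: cell-free assay with purified firefly luciferase at 100 ng per well in PBS; test concentration not given here.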 The note with it: SteadyGlo luminescence, 30 min, higher = more signal, called active from +8 up or from −8 down.

Active and inactive are the calls of the source.

Sequence of Focal adhesion kinase 1 (Homo sapiens) (Q05397 whole entry, looked up): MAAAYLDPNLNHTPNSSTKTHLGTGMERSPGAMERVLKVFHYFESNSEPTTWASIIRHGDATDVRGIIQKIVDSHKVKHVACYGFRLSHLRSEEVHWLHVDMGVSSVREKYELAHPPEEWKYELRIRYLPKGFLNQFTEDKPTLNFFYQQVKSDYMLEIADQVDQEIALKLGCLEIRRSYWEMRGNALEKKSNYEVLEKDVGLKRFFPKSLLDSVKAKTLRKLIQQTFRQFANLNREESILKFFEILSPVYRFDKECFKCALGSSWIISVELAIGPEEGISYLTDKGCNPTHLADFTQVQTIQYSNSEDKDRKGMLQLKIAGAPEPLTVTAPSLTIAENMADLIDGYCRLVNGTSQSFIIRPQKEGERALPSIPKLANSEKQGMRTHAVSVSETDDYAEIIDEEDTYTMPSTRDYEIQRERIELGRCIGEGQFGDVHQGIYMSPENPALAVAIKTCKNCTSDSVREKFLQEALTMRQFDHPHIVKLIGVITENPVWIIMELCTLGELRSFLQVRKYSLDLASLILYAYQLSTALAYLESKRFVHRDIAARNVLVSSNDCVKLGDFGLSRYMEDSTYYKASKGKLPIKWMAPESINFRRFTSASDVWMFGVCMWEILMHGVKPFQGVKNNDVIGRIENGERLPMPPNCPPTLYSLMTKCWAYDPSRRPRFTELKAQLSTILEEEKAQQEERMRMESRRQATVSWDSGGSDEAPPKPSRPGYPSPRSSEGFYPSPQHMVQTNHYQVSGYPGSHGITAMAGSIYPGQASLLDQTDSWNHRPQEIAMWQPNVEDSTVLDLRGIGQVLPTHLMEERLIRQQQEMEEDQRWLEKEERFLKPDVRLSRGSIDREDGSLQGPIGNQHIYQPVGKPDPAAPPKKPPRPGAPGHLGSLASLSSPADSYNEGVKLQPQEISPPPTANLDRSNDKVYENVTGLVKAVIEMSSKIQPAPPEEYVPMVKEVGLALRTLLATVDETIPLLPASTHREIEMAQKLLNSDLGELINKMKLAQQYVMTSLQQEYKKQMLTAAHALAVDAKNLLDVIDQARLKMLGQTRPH
Sequence of Luciferin 4-monooxygenase (Photinus pyralis) (P08659 whole entry, looked up): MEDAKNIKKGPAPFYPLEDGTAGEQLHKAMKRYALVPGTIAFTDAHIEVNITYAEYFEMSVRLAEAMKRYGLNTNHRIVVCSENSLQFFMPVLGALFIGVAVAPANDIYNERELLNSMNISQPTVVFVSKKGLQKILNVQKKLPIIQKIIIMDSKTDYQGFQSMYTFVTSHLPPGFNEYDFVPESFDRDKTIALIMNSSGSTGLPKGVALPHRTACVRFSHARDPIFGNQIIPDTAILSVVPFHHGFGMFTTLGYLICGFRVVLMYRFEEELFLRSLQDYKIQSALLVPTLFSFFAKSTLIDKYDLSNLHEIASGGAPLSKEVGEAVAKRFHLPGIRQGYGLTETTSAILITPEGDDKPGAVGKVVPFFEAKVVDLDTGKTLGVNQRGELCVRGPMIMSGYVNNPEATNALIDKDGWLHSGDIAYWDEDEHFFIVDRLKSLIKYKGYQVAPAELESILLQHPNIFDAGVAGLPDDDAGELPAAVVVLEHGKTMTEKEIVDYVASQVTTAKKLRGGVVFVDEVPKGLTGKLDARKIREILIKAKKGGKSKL
Sequence of Concanavalin-A (Canavalia ensiformis) (P02866 whole entry, looked up): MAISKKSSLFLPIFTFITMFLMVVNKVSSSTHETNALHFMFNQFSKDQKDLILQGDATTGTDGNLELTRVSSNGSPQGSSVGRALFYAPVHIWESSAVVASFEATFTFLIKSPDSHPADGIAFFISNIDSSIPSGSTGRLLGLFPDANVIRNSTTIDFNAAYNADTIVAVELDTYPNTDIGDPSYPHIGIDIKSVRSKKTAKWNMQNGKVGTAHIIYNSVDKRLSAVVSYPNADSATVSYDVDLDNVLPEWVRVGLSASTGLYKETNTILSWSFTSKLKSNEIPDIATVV
Sequence of Follistatin (Homo sapiens) (P19883 whole entry, looked up): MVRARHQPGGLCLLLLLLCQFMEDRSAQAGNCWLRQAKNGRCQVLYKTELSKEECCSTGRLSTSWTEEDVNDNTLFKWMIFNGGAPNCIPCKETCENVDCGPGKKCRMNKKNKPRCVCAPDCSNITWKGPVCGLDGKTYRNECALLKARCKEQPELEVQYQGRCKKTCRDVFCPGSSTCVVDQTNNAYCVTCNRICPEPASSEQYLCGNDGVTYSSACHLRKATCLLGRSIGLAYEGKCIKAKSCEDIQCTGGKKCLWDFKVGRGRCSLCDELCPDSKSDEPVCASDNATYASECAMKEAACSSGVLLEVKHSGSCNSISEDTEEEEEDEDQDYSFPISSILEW
Sequence of Albumin (Bos taurus) (P02769 whole entry, looked up): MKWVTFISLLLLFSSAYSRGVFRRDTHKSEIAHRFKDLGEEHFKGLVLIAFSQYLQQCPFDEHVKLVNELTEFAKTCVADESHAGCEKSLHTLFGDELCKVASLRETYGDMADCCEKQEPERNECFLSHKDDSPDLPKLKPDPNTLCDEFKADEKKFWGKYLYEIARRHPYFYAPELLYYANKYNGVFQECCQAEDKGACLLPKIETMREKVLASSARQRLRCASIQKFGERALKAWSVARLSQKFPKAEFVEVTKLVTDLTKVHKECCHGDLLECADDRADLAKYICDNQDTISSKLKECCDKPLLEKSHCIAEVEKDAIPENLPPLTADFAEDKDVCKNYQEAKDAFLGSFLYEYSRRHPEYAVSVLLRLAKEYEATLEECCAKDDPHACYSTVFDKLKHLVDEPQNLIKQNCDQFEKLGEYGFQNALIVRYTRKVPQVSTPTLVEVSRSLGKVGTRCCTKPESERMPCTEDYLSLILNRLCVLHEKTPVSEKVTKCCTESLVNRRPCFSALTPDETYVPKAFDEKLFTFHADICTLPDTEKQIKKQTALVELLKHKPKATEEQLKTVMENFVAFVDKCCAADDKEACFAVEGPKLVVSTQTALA
Sequence of Fibroblast growth factor 2 (Homo sapiens) (P09038 whole entry, looked up): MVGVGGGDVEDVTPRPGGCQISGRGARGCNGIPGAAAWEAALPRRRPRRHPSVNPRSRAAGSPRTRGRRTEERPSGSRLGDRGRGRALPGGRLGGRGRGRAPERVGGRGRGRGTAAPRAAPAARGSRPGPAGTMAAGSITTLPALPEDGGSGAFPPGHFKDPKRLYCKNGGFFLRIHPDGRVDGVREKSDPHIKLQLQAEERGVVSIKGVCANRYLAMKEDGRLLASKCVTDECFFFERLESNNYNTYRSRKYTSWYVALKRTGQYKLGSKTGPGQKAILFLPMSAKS

In the case of `CC(C)[C@@H](OCc1ccccc1)[C@H](C)C=NOC[C@@H](O)[C@H]1O[C@@H]2OC(C)(C)O[C@@H]2[C@H]1O`, the composite z-score was 0.0762 with Albumin (Bos taurus); -0.0014 in assay [2]; -0.147 in assay [3]; -0.0043 in assay [4]; 0.223 in assay [5]; 0.614 in assay [6]. For the same molecule, the composite z-score in the assay on Sam68 (KHDRBS1) is 0.574; in [7] it was 0.314; in assay [8] it was 1.07; in [9], 2.33; in [10] it was 0.387; in assay [11] it was 0.137. For the same molecule, the composite z-score in assay [12] was 0.941; in assay [13] it was 0.214; in [14], 0.635; in the assay with Lefty1, 0.768; in [16], 0.234. Moreover, the composite Z-score in [1] is 0.528 (inactive). In addition, the z-score in [15] is -0.958; in assay [17], -0.587 (inactive).

With `CC(=O)OC[C@H]1O[C@H](CC=NOC(C)CN2CCCCc3nc(C)c(C)cc32)C=C[C@@H]1OC(C)=O` (stereo not given in full), the composite z-score with Albumin (Bos taurus) came out at 0.486; in [2], 0.678; in [3] it was 0.0312; in assay [4], 0.0236; in assay [5], 0.511; in assay [6] it was 0.333. Further, the composite z-score in the assay with Sam68 (KHDRBS1) is 1.31; in assay [7], 1.33; in assay [8], 0.902; in assay [9], 0.544; in assay [10] it was 0.819; in assay [11] it was 0.0336. Further, the composite z-score in [12] was found to be 0.495; in assay [13], 1.23; in [14], 0.773; with Lefty1 it was 1.55; in assay [16] it was 0.73. The composite Z-score in assay [1] is -1.11 (inactive). Further, the z-score was -0.683 in [15] and 1.46 (inactive) in [17].

As for `COc1ccc(COC(=O)NN=C2C[C@@H](O)[C@@H](O)[C@@H]3[C@@H]4C(=O)N(C(C)(C)C)C(=O)[C@@H]4CC[C@@H]23)cc1`, the composite z-score with Albumin (Bos taurus) is 0.584; in [2], 0.136; in assay [3] it was -0.167; in assay [4], 0.346; in assay [5] it was 0.685; in assay [6], 0.31. Moreover, the composite z-score in the assay on Sam68 (KHDRBS1) is 1.14; in assay [7], 0.59; in assay [8] it was 0.632; in assay [9] it was 0.839; in assay [10], 0.656; in [11], -0.14. Further, the composite z-score in assay [12] worked out at 0.874; in assay [13], 0.542; in [14], 0.247; with Lefty1, 0.548; in assay [16] it was 0.608. The composite Z-score in [1] is 0.526 (inactive). Moreover, the z-score in [15] is -0.367; in assay [17], 0.137 (inactive).

With `CC(C)(C)N1C(=O)[C@H]2[C@H]3[C@H](O)[C@H](O)CC(=NOC[C@@H](O)COCc4ccco4)[C@H]3CC[C@H]2C1=O`, the composite z-score with Albumin (Bos taurus) is 0.383; in assay [2] it was -0.128; in assay [3], -0.117; in [4], 0.282; in [5] it was 0.327; in [6], 0.72. The composite z-score with Sam68 (KHDRBS1) is 0.396; in assay [7], 0.479; in assay [8] it was 0.315; in assay [9], 0.606; in assay [10], 0.237; in [11] it was -0.136. The composite z-score in [12] is 0.0824; in [13] it was -0.22; in [14] it was 0.249; in the assay with Lefty1, -0.0429; in assay [16] it was 0.495. Also, the composite Z-score in assay [1] was -0.0443 (inactive). For the same molecule, the z-score in assay [15] was 0.0624; in assay [17], -0.011 (inactive).

Regarding `CC(=O)OC[C@H]1O[C@H](CC=NOC[C@@H](O)COCc2ccco2)C=C[C@@H]1OC(C)=O`, the composite z-score with Albumin (Bos taurus) was 0.037; in [2] it was 0.282; in assay [3], -0.0022; in assay [4], -0.287; in assay [5], -0.37; in assay [6] it was -0.14. The composite z-score in the assay on Sam68 (KHDRBS1) is 0.586; in [7], 1.46; in [8] it was -0.389; in assay [9], 0.526; in assay [10], -0.193; in assay [11] it was 0.0925. Besides, the composite z-score in [12] is -0.629; in assay [13], 1.38; in assay [14], 1.54; in the assay on Lefty1 it was 1.52; in assay [16] it was -0.327. Further, the composite Z-score in assay [1] is 0.328 (inactive). For the same molecule, the values for the z-score in assay [15] and in assay [17] were 0.548 and 0.642 (inactive), respectively.

Turning to `O=C1[C@H]2[C@H]3[C@H](O)[C@H](O)CC(=NO[C@@H]4O[C@H](CO)[C@@H](O)[C@H](O)[C@H]4O)[C@@H]3CC[C@H]2C(=O)N1c1cccc(Oc2ccccc2)c1`, the composite z-score in the assay with Albumin (Bos taurus) was 0.29; in assay [2], -0.0391; in assay [3], -0.104; in assay [4], -0.0428; in assay [5] it was 0.109; in [6], 0.106. The composite z-score in the assay on Sam68 (KHDRBS1) stood at 0.324; in assay [7], 0.775; in [8], 0.588; in assay [9], 0.13; in assay [10], 0.542; in assay [11], 0.0405. For the same molecule, the composite z-score in [12] was found to be 0.578; in [13], 0.858; in [14], 0.948; in the assay on Lefty1 it was 0.879; in assay [16], 0.335. In addition, in assay [1], the composite Z-score was -0.65 (inactive). In addition, the z-score is -0.728 in assay [15] and 0.825 (inactive) in assay [17].

Consider `COC(=O)[C@H](C)NC(=O)CCC1CC(OC(=O)NCc2ccc3c(c2)OCO3)CC2(CCCC(COC(=O)NCCCN3CCCC3=O)O2)O1` (stereo not given in full), for which the composite z-score was 0.328 in the assay with Albumin (Bos taurus); 0.186 in assay [2]; -0.293 in assay [3]; 0.167 in assay [4]; 0.639 in assay [5]; 0.261 in assay [6]. Besides, the composite z-score in the assay on Sam68 (KHDRBS1) was 1.26; in [7], 0.826; in assay [8], 0.872; in assay [9], 0.23; in [10] it was 1.03; in assay [11], 0.174. Besides, the composite z-score in assay [12] is 0.861; in assay [13], 0.602; in assay [14], 1.42; with Lefty1, 0.777; in assay [16] it was 0.364. The composite Z-score in [1] was 0.3 (inactive). For the same molecule, the figures for the z-score in assay [15] and in assay [17] were -0.224 and 0.906 (inactive), respectively.

`CC=CC1=C(CO)[C@H](O)[C@H]2O[C@H]2[C@@H]1O`: the composite z-score in the assay with Albumin (Bos taurus) is -0.0712; in assay [2] it was 0.213; in [3], -0.141; in [4] it was 0.17; in assay [5], -0.394; in assay [6], -0.599. The composite z-score in the assay with Sam68 (KHDRBS1) is 0.269; in assay [7] it was 0.753; in assay [8], 0.0361; in assay [9], 0.343; in assay [10], 0.23; in assay [11] it was -0.401. Besides, the composite z-score in assay [12] is -0.0599; in assay [13] it was 0.937; in [14] it was 0.45; in the assay with Lefty1, 0.911; in [16] it was -0.0224. Moreover, the composite Z-score in assay [1] is 0.0296 (inactive). The z-score in assay [15] is -0.537; in [17] it was -0.0811 (inactive).
